Source: PubChem
This is a sample that favours compounds with a hit; in the whole collection about 19% have one here.
HT1080 IDH1KD tx: toxicity to HT-1080 IDH1 knockdown cells (counter line); HT-1080 IDH1 knockdown viability, ATP luminescence, 48 h; Potency, µM (series often up to 46.1 µM), without a hit: top-dose activity, negative = toxicity, usual class: cytotoxic; actives 2% (n = 360,000);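 note: 0% = DMSO wells and -100% = cell-free medium wells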
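IDH1KD HT-1080 cells, 750/well, RPMI + 5% FBS; compound pinned after 2 h settling; 48 h, 37 °C; CellTiter-Glo luminescence; % activity normalised to DMSO and no-cell wells; curves fitted, classed by r2 and efficacy.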
KB-3-1 tox: kills parental KB-3-1 adenocarcinoma cells; KB-3-1 viability, CellTiter-Glo ATP luminescence, 72 h; Potency, µM (top dose mostly 46.1 µM), most hits filed as cytotoxic; actives 1.4% (n = 400,000); note: nearly all actives have a fitted effect of over 60% in size
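Luminescent ATP read-out (CellTiter-Glo) measures survival of drug-naive KB-3-1 cells after 72 h compound exposure at 37 °C. Titration series was screened from lowest to highest concentration, with DMSO vehicle plates as background controls.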
TDP1 cell CPT: growth inhibition of DT40 Tdp1-/-;hTDP1 cells with camptothecin (screen for TDP1 inhibitors). chicken DT40 Tdp1-/-;hTDP1 cells + 20 nM CPT, ATP luminescence, 48 h. Potency, µM (titrated, usually from 46.2 µM), inactives show at the top dose activity change, negative = growth inhibition, usual class: inhibitors. actives 12% (n = 420,000); note: nearly all actives have a fitted effect of over 55% in size
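Chicken DT40 Tdp1-/- cells stably complemented with human TDP1 were seeded at 400 cells/well in medium containing 20 nM camptothecin, exposed to pin-transferred compounds, and grown at 37 °C for at least 48 hr. Viability was read as ATP luminescence.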
DT40 TDP1 no CPT: qHTS for Inhibitors of human tyrosyl-DNA phosphodiesterase 1 (TDP1): qHTS in cells in absence of CPT; DT40 Tdp1-/- hTDP1 cells, no CPT, ATP luminescence, 48 h; actives 15% (n = 420,000); Potency, µM (series often up to 46.2 µM), inactives show at the top dose activity change, negative = growth inhibition, hits mostly inhibitors; AID 686978, 2013; note: nearly all actives have a fitted effect of over 55% in size
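Luminescent ATP content (CellTiter-Glo) served as the growth readout. Knockout chicken DT40 cells expressing human TDP1 were exposed to compounds without camptothecin for a minimum 48 hr at 37 °C.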
HT1080NT lethal: kills 2HG-producing HT-1080-NT fibrosarcoma cells; HT-1080-NT fibrosarcoma viability, CellTiter-Glo ATP luminescence, 48 h; Potency, µM (series often up to 46.1 µM), for the others: top-dose activity, negative = less viability, most hits filed as cytotoxic; actives 1.6% (n = 360,000);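 note: NT is the 2HG producing partner of a matched IDH1 knockdown line; 0% = DMSO-treated cells and -100% = media-only wells without cells; nearly all actives have a fitted effect of over 55% in size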
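Compounds were tested in concentration-response format on HT-1080-NT cells for 48 hours at 37 degrees C. Cell viability came from CellTiter-Glo luminescence; curves were classified by r2, response magnitude and activity.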
KB-V1 MDR tox: KB-V1 MDR subline cytotoxicity. KB-V1 MDR cells viability, CellTiter-Glo, 72 h. Potency, µM (doses to about 46.1 µM), actives largely listed as cytotoxic. actives 3.4% (n = 400,000). AID 1347076; note: nearly all actives have a fitted effect of over 60% in size
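Readout: CellTiter-Glo luminescence, 10 min after addition. Cells: KB-V1 MDR subline, 72 h at 37 degrees C with compound. Analysis: corrected, normalized data fitted to concentration-effect curves.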
* marks the source's active call; other numbers are inactive results; i = inactive; ? = inconclusive; / = no result given; ! = repeats disagree. Calls come from the whole dose curve; as a rule, active = well fitted curve in the direction sought with a large enough effect; inconclusive = small, poorly fitted or top-dose-only effect, or another doubt; inactive = no such curve, though single readings can be large; an effect the other way counts as inactive or inconclusive. Unless noted, % is set by controls: 0 for no effect and ±100 for the full control effect; potency is the fitted concentration of half-maximal effect.

SMILES	HT1080 IDH1KD tx	KB-3-1 tox	TDP1 cell CPT	DT40 TDP1 no CPT	HT1080NT lethal	KB-V1 MDR tox
O=S(c1ccccc1O)S(=O)c1ccccc1O (centres undefined)	?	i	5.8µM*	5.17µM*	?	i
COc1cc(OC)cc(C(=O)NNC(=O)c2ccccn2)c1	?	i	2.91µM*	6.51µM*	-27.0%	?
Cc1ccc(-n2nc3ccc(NC(=O)/C=C/c4ccco4)cc3n2)cc1	-0.3%	i	20.6µM*	?	4.0%	?
Cc1ccccc1N1CCN(C2CCCN(C(=O)CCc3c(C)noc3C)C2)CC1 (centres undefined)	1.5%	/	?	23.1µM*	-2.6%	/
CC(C)CC1NC(=O)c2cc3ccccc3cc2-n2c1nc1cc(Cl)ccc1c2=O (centres undefined)	13.9%	?	?	18.4µM*	9.6%	i
COc1ccc2nc(C)cc(Nc3ccc(Cl)c(Cl)c3)c2c1	/	?	2.06µM*	1.84µM*	/	?
CCOCCCNC(=O)c1ccc2c(=O)n(CCc3ccccc3)c(=O)[nH]c2c1	/	i	-3.1%	-19.2%	/	i
COC(=O)c1cc(S(=O)(=O)NCCCN2CCCC2=O)cn1C	10.7%	i	1.0%	22.3%	5.5%	i
CC[C@]12c3[nH]c4ccccc4c3CCN1C(=O)C(CC(=O)NCCC1=CCCCC1)C[C@@H]2C(=O)N1CCN(C(=O)C2CC2)CC1 (some centres undefined)	8.3%	i	18.4µM*	16.4µM*	8.2%	i
Cc1cccc(N2CCN(C(=O)COc3ccc4c(c3)CCC4)CC2)c1C	-4.1%	?	-1.5%	-6.1%	0.2%	20.6µM*
COc1ccccc1NC(=O)N1CCN(c2nnc(C)c3c(C)n(-c4ccc(Cl)cc4)nc23)CC1	/	i	1.3%	-7.2%	/	i
CSc1ccc(/C=N/NC(=O)c2ccccc2Cl)cc1	?	?	16.4µM*	13µM*	?	?
COc1ccc(-c2nc3cnc(N(C)C)nc3n(C[C@H]3CCCO3)c2=O)cc1	/	/	2.6%	22.7%	/	/
Cc1ccc(CS(=O)(=O)Cc2ccc(C(=O)NCc3cccs3)o2)cc1	-5.3%	?	18.4µM*	-24.7%	-0.3%	i
Cc1[nH]c2ccc(-c3nnc(SCC(=O)c4ccccc4F)o3)cc2c1C	-11.9%	i	-71.7%	18.4µM*	-13.1%	20.6µM*
C[C@H](Cc1ccccc1)Nc1ncnc2c1ncn2[C@@H]1O[C@H](CO)[C@@H](O)[C@H]1O	7.8%	i	?	-29.5%	?	i
NC(=O)CC(NC(=O)Cc1ccc(Br)cc1)c1ccc(NC2CCCCCCC2)c([N+](=O)[O-])c1 (centres undefined)	9.7%	?	?	?	15.0%	i
CN(C)S(=O)(=O)c1ccc(N2CCCC2)c(C(=O)Nc2nc3ccccc3s2)c1	?	?	?	?	-25.3%	?
CC(C)CCN1C(=O)c2ccc(C(=O)Nc3ccc(Br)cc3C(=O)O)cc2C1=O	2.7%	i	-1.0%	-0.2%	-1.3%	i
CN1C(=O)/C(=C2\SC(N3CCCCCC3)=NC2=O)c2ccccc21	8.3%	?	?	?	?	2.06µM*
COc1ccc(S(=O)(=O)NCCc2sc(-c3cccnc3)nc2C)cc1	/	i	/	/	/	?
COc1ccc(C[C@H](N)C(=O)N[C@H]2[C@@H](O)[C@H](n3cnc4c(N(C)C)ncnc43)O[C@@H]2CO)cc1	11.0%	0.411µM*	-25.2%	8.2µM*!	4.2%	i
Cc1ccccc1CCNC(=O)c1ccc(Cn2c(=O)c3cccn3c3cccnc32)cc1	/	/	?	18.4µM*	/	/
Cc1ccc(NS(=O)(=O)c2ccc(C)c(C(=O)Nc3ccc(S(=O)(=O)Nc4onc(C)c4C)cc3)c2)cc1	14.4%	i	-10.9%	-5.5%	-2.9%	i
CCOC(=O)N1CCN(C(=O)c2ccc(N(Cc3ccc(C)cc3)S(C)(=O)=O)cc2)CC1	1.0%	i	-16.0%	-26.3%	2.5%	18.4µM*
SMILES	HT1080 IDH1KD tx	KB-3-1 tox	TDP1 cell CPT	DT40 TDP1 no CPT	HT1080NT lethal	KB-V1 MDR tox
COc1ccc(C2C(=O)N(CCc3ccccc3)CC(=O)N2C2CCCCC2)cc1 (centres undefined)	?	i	-0.8%	-25.9%	-5.8%	3.66µM*
CCOc1cc(CNc2nn[nH]n2)ccc1OCC(=O)NC(C)(C)C	2.4%	i	-1.6%	-4.4%	4.2%	i
COc1ccc([C@H]2CC(=O)C=C(c3cccc(Cl)c3)C2)cc1	-0.6%	i	?	?	-11.9%	i
C[C@@]12CCC=C[C@H]1[C@H](c1ccccc1Br)N(Cc1ccccc1)C2=O	-14.5%	i	?	16.4µM*	-17.0%	i
CCOC(=O)c1c(S(=O)(=O)N2CCC(C(=O)Nc3cccc(C#N)c3)CC2)c(C)n(C)c1C	/	i	-23.2%	-20.2%	/	i
COc1ccc(/C=N/NC(=O)c2nn(-c3ccccc3)c(=O)c3c(N)scc23)cc1	4.2%	i	10.3µM*	8.2µM*	0.0%	i
O=C(Nc1ccc(Oc2ccccc2)cc1)C1CCCN(c2ncccn2)C1 (centres undefined)	4.3%	i	-1.3%	-22.4%	-0.1%	5.8µM*
Cc1ccc(C(=O)NNC(=O)c2csc(N3CCOCC3)n2)s1	-1.6%	i	-6.5%	-11.3%	-11.6%	i
Cc1cccc(-c2nnc(SCCC(=O)O)o2)c1	/	i	/	/	/	i
Cc1[nH]nc2nc(SCC(=O)NCC3CCCO3)n(-c3ccc(Br)cc3)c(=N)c12 (centres undefined)	-4.6%	i	14.6µM*	?	-4.2%	i
O=c1c(-c2ccc(F)cc2)nc2cnc(Nc3ccccc3)nc2n1C[C@H]1CCCO1	/	/	25.2%	-3.1%	/	/
Fc1ccc(Nc2nnc(-c3ccncc3)s2)cc1Cl	16.5%	i	-23.8%	-26.2%	28.1%	i
O=C(CSc1ccc(-c2ccc(-n3cccn3)cc2)nn1)Nc1ccccc1F	1.9%	i	-19.9%	-15.3%	7.0%	i
COc1ccccc1NC(=O)c1ccc2c(=O)n3c(nc2c1)CCC3	7.4%	?	-9.7%	?	2.2%	i
CN(Cc1ccccc1)C(=O)c1ccc(NC(=O)c2ccccc2)cc1	1.8%	i	-0.6%	9.4%	4.4%	i
CN(CC(=O)NCc1ccccc1)CC(=O)Nc1ccc(Cl)c(C(F)(F)F)c1	-5.1%	i	14.6µM*	18.4µM*	-13.5%	?
COc1ccc(NC(=O)CN(C)C(=O)c2cn(-c3ccccc3)nc2-c2ccc(F)cc2)cc1	-12.2%	?	?	?	-21.2%	?
